PGK inhibitor = qHTS Assay to Find Inhibitors of Phosphoglycerate Kinase; PGK/GAPDH coupled, Kinase-Glo luminescence, 60 min; Potency, µM (doses to about 57.5 µM), inactives show top-dose activity change, negative = inhibition, hits mostly inhibitors; hit rate 0.043% among 380,000; AID 602233, 2012; active = well fitted inhibition curve with a large enough effect; inconclusive = small, poorly fitted or top-dose-only effect; inactive = no such curve, though single readings can be large or run the other way; note: potency is the fitted concentration of half-maximal effect; nearly all actives have a fitted effect of over 60% in size
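Recombinant glycosomal PGK reaction used 1,3-bisphosphoglycerate generated in-well by GAPDH (100nM final) in 100mM TEA pH 7.6, 5mM MgCl2, 0.01% Tween-20. After 60 minutes at room temperature, ATP was read by Kinase-Glo Plus luminescence end-point.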
PI4K2A inh = qHTS for small molecular inhibitors of PI4K2A | activity change, negative = inhibition, % at 76.9 µM | Phosphatidylinositol 4-kinase type 2-alpha (Homo sapiens), Q9BTU6 | hit rate 0.13% among 420,000 | purified PI4K2A, ADP-Glo luminescence, 1 h; stronger effect = lower value | AID 1346378, 2018; in the data active = activity change below about -50%; inconclusive = mostly about -30% to -49%;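 note: -100% = wells without enzyme as full effect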
Target sequence (Q9BTU6 whole entry, looked up): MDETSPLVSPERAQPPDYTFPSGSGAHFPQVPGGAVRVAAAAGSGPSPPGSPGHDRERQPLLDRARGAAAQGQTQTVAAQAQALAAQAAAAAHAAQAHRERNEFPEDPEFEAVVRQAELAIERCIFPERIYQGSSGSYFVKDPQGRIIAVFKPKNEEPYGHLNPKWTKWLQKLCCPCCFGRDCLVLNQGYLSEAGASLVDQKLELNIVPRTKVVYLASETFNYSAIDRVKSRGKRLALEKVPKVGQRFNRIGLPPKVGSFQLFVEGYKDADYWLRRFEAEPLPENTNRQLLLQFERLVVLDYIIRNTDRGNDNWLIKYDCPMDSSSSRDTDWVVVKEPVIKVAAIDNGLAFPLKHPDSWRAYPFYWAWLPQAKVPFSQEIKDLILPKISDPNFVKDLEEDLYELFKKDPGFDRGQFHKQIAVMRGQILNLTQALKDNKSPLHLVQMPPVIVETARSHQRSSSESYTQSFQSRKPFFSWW
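In this quantitative HTS, ADP production by PI4K2A was quantified luminescently after 1 h at ambient temperature; 100 microM adenosine served as plate-quality control.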
Pin1 inh = qHTS Assay to Find Inhibitors of Pin1; Pin1 FP peptide displacement, HiFluor488, 10 min; Potency, µM (titrated, usually from 115 µM), inactives show at the top dose activity, negative = inhibition, usual class: inhibitors; hit rate 0.009% among 390,000; AID 504891, 2011; active = well fitted inhibition curve with a large enough effect in the polarisation, with a control signal flat, not every such curve was filed as active; inconclusive = small, poorly fitted or top-dose-only effect, or effect the other way, or a change in a side signal; inactive = no such curve, though single readings can be large or run the other way; the % refers to the polarisation; note: potency is the fitted concentration of half-maximal effect
Target sequence (Q13526 whole entry, looked up): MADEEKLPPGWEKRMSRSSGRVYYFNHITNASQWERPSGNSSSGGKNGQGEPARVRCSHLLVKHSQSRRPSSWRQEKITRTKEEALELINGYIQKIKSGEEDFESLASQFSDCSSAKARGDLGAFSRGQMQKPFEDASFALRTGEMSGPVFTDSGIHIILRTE
PI5P4Ka inh = qHTS for Inhibitors of phosphatidylinositol 5-phosphate 4-kinase (PI5P4K). max response, %. hit rate 1.2% among 330,000. Phosphatidylinositol 5-phosphate 4-kinase type-2 alpha (Homo sapiens), P48426. PI5P4Kalpha enzyme, ADP-Glo luminescence, 60 min; stronger effect = lower value. AID 652105, 2013; active = max response of -50% or lower; inconclusive = between -30% and -50%; inactive = -30% or higher; note: value at the top dose of about 77 µM
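qHTS, 1536-well: enzyme/substrate mix, compound by pin tool, 5 microM ATP final; RT 60 min; ADP-Glo reagents 1 (45 min) then 2 (30 min); luminescence.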
Starred values were filed as active, the others as inactive; i = inactive; u = inconclusive; x = not tested or not shown. Shown is part of a subset that was picked to be rich in hits. Unless noted, % is set by controls: 0 for no effect and ±100 for the full control effect.

SMILES | PGK inhibitor | PI4K2A inh | Pin1 inh | PI5P4Ka inh
CN(Cc1cccs1)c1ncnc2ccc(-c3ccc4cnn(C)c4c3)cc12 | x | x | 6.9% | x
O=C(COc1ccc(Cl)cc1Cl)Nc1ccccn1 | u | -74.8* | 0.9% | x
C=CCn1c(SCc2ccccc2F)nc2cc(C(=O)O)ccc2c1=O | 4.2% | 0.3 | -5.7% | -74.5*
CCC1(OC(=O)CN(C)C)C(=O)OCc2c1cc1n(c2=O)Cc2cc3c(N)cccc3nc2-1 (centres undefined) | i | -61.8* | u | -2.4
COCc1nn2c(=O)cc(N3CCNCC3)nc2s1 | x | x | -0.4% | x
O=S(=O)(c1ccc(N=C2NN=C(c3cc(F)ccc3F)CS2)cc1)N1CCOCC1 | -8.4% | -7.6 | 18.7% | -50.7*
Nc1ncc(-c2cccc(-c3nn4c(=O)cc(N5CCNCC5)nc4s3)c2)cn1 | x | x | 35.3% | x
Nc1nc(N)c2nc(-c3ccccc3)c(N)nc2n1 | -9.7% | -4.8 | -2.1% | u
CCCOc1ccc(C2C(C(=O)c3cc4ccccc4o3)=C(O)C(=O)N2c2cc(C)on2)cc1 (centres undefined) | -0.1% | 1.0 | u | -17.4
O=C(CCCN1CCN(c2ccc(F)cc2)CC1)NC1c2ccccc2CSc2ccccc21 (centres undefined) | x | -1.3 | x | x
COc1ccc(NC2=Nc3cccc4cccc2c34)cc1OC | -9.7% | 2.2 | 50.9% | x
COc1c(Br)cc(/C=N/n2c(-c3ccccc3)n[nH]c2=S)c(O)c1Br | -7.5% | -6.4 | 2.8% | -55.1*
Cc1cc(O)c(C(C)C)cc1N=Nc1ccccc1C(=O)O | 1.9% | 0.5 | 70.9% | -57.2*
O=C(Nc1nccs1)c1ccc2ccccc2c1 | -5.3% | 2.6 | -6.9% | -0.5
CC1=C(C)CS(=O)N(c2ccc(S(N)(=O)=O)cc2)C1 (centres undefined) | 2.5% | -51.6* | -2.5% | 5.2
Cc1ccc(Cl)cc1NC(=O)c1cc(S(=O)(=O)N2CCCCCC2)cn1C | 3.7% | 1.2 | 3.0% | x
COc1ccc(C(=O)CSc2cc(C)[nH]c(=O)n2)cc1 | -6.2% | -22.5 | u | -62.7*
C/C(C/C(C)=C1/SC(=S)NC1=O)=C1\SC(=S)NC1=O | u | -6.1 | x | -105.1*
C#CCOCCOCCOCCNc1nc(N2CCN(C(=O)CCCCCCCCCCNC(=O)[C@H](CO)n3cc(CCCSC)nn3)CC2)nc(N2CCN(C(=O)CCCCCCCCCCNC(=O)[C@H](CCCCN)n3cc(CCO)nn3)CC2)n1 | 18.2% | -0.6 | u | -51.3*
Cc1c(N2C(=O)c3ccccc3C2=O)c(=O)n(-c2ccccc2)n1C | -0.7% | -8.3 | 3.3% | -7.5
Cc1ccc(OCC(=O)c2c(N)n(C)c(=O)n(C)c2=O)c([N+](=O)[O-])n1 | u | -14.8 | x | -50.2*
O=[N+]([O-])c1cc(/C=N/Nc2nc3ccccc3[nH]2)c(O)cc1O | u | -5.5 | -2.7% | -73.3*
CCN(CC(=O)Nc1ccccc1OC)C(=O)c1cccc(-n2cccc2)c1 | i | 0.6 | 2.0% | -1.2
O=C(C[n+]1cccc2ccccc21)c1ccc([N+](=O)[O-])cc1 | -1.8% | -1.8 | u | -65.5*
CCCCCCCCCCCCCCCC[N+](C)(C)CC | 10.6% | 1.0 | 5.9% | -62.8*
SMILES | PGK inhibitor | PI4K2A inh | Pin1 inh | PI5P4Ka inh
COc1ccccc1NC(=O)CCCCCN1C(=O)c2cccc([N+](=O)[O-])c2C1=O | -1.5% | -1.4 | -11.4% | -0.7
O=C(CN1C(=O)/C(=C/c2ccccc2)SC1=S)N1CCN(CCc2ccccn2)CC1 | 1.1% | -0.4 | -0.4% | -12.7
CC(C)C[C@@H]1[C@H](c2ccccc2)OC(=O)N1CCCN1CCCCCC1 | x | 2.2 | x | x
CC(C)(C)CC(C)(C)SSc1n[nH]c(=S)s1 | -8.2% | 31.3 | x | -65.7*
Cc1ccc(/C=C/c2nc3sc(C(=O)O)c(C)c3c(=O)[nH]2)cc1[N+](=O)[O-] | i | 4.9 | 2.5% | u
COc1cccc(/C=C2\Oc3ccc(O)cc3C2=O)c1O | -29.9% | -60.5* | u | -13.7
C=CCn1c(SCC(=O)NCCCC)nc2scc(-c3ccco3)c2c1=O | -7.9% | u | u | -57.5*
COc1ccccc1NC(=O)C(C)OC(=O)C1COc2ccccc2O1 (centres undefined) | -1.9% | -0.5 | -3.5% | 3.8
CN=c1sc(C(=O)Nc2cccc(Cl)c2)cc(=O)n1C | i | -3.3 | u | -62.3*
COc1ccc(OC)c(-c2cc(C(=O)Nc3c(C)nn(Cc4ccccc4)c3C)no2)c1 | 1.7% | -53.8* | 2.0% | x
COc1ccc(-c2[nH]c(-c3ccc(O)cc3)nc2-c2ccccc2)cc1 | 12.5% | 0.4 | u | x
Cc1ccc(NS(=O)(=O)c2cc3c(cc2F)NC(=O)CC3)cc1C | x | x | -4.6% | x
O=C1CCc2cc(S(=O)(=O)Nc3cccc(-c4ccccc4)c3)ccc2N1 | x | x | -0.8% | x
NCCCN(Cc1ccc(Cl)c(Cl)c1)c1ccc(Br)cn1 | x | x | 1.7% | x
CN(C)c1cccc(S(=O)(=O)N2CCCN(S(=O)(=O)c3ccc4c(c3)OCCO4)CC2)c1 | x | x | 18.9% | x
CC(=O)Nc1ccc(S(=O)(=O)Nc2nc3ccccc3nc2Nc2cccc(O)c2)cc1 | i | -3.6 | -1.9% | 2.4
Cc1cc(C)n2c(SC/C(O)=C(\C#N)c3nc4ccccc4[nH]3)nnc2n1 | -12.0% | -18.5 | u | -81.0*
COC(=O)C1=C(C)N(CCCC(=O)O)C(=O)NC1c1ccc(C#N)cc1 (centres undefined) | -10.6% | -5.6 | -5.4% | -63.4*
O=C(O)c1cc(O)c2c(c1)[C@H]([C@H]1c3cc(C(=O)O)cc(O)c3C(=O)c3c(O[C@@H]4O[C@H](CO)[C@@H](O)[C@H](O)[C@H]4O)cccc31)c1cccc(OC3O[C@H](CO)[C@@H](O)[C@H](O)[C@H]3O)c1C2=O (some centres undefined) | u | -64.2* | 0.708µM* | -78.6*
C#CCOCCOCCOCCNc1nc(N2CCN(C(=O)CCCCCCCCCCNC(=O)[C@@H](CCSC)n3cc(CCO)nn3)CC2)nc(N2CCN(C(=O)CCCCCCCCCCNC(=O)[C@H](CCSC)n3cc(CCO)nn3)CC2)n1 | i | -2.0 | -0.7% | 6.4
O=C(CSc1nc2ccccc2c(=O)[nH]1)Nc1ccc([N+](=O)[O-])cc1 | -0.9% | 1.4 | 9.2% | -14.1
O=c1c(-c2ccc([N+](=O)[O-])cc2)coc2c(O)c(O)ccc12 | 8.91µM* | 1.6 | u | -7.4
NS(=O)(=O)c1ccc(N=Nc2ccc(O)c3ncccc23)cc1 | -20.8% | u | u | -79.4*
S=c1[nH]nc(-c2n[nH]c3c2CCC3)n1/N=C/C=C/c1ccco1 | -10.9% | -2.8 | u | -51.6*
O=C(COc1ccc([N+](=O)[O-])cc1)Nc1nnc(-c2cccnc2)s1 | -27.4% | -27.5 | u | -65.9*
SMILES | PGK inhibitor | PI4K2A inh | Pin1 inh | PI5P4Ka inh
CCCc1ccc(C(=O)O/N=C(\N)c2ccccn2)cc1 | u | -85.1* | -2.7% | -64.9*
C/C(=C\C(=O)c1ccccc1)Nc1ccc(O)cc1 | -4.1% | -53.6* | 25.6% | -2.5
Cc1csc(CNc2ncnc3cc(-c4ccc5c(c4)OCO5)ccc23)n1 | x | x | 12.8% | x
COc1cccc(C2C(C#N)=C(NC(=O)NCc3ccccc3)Oc3ccc4ccccc4c32)c1 (centres undefined) | x | x | 17.1% | x
S=c1cnc2ccccc2[nH]1 | i | 1.4 | -7.9% | -61.2*
CCCCCCc1cc2cc(-c3nnc(-c4ccccc4O)o3)c(=O)oc2cc1O | i | 0.4 | u | -29.0
COc1ccc(NC(=O)N(C)C[C@@H]2Oc3cc(C#CCN(C)C)ccc3S(=O)(=O)N([C@H](C)CO)C[C@H]2C)cc1 | i | -4.9 | x | 2.9
Cc1ccc(S(=O)(=O)NCC2CCC(C(=O)N(C)Cc3ccccc3)CC2)cc1 (centres undefined) | i | 3.0 | 1.6% | x
COc1cc(F)c(S(=O)(=O)N2CCCN(S(=O)(=O)c3ccc(NC(C)=O)cc3)CC2)c(F)c1 | x | x | -0.7% | x
